The campaign covered roughly 310,000 compounds. About 14,000 (4.5%) showed an effect of 50% or more. Effects have a minus sign here. Shown is part of a subset that was picked to be rich in strong results.
Target: human ether-à-go-go-related gene (hERG) potassium channel (human, UniProt Q12809)
Test: primary screen, population patch clamp on CHO cells stably expressing hERG; higher = less effect of the substance
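Also: peak tail current of the secondary pulse compared with the same well before compound.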

Chain of human ether-à-go-go-related gene (hERG) potassium channel (Q12809 whole entry, looked up): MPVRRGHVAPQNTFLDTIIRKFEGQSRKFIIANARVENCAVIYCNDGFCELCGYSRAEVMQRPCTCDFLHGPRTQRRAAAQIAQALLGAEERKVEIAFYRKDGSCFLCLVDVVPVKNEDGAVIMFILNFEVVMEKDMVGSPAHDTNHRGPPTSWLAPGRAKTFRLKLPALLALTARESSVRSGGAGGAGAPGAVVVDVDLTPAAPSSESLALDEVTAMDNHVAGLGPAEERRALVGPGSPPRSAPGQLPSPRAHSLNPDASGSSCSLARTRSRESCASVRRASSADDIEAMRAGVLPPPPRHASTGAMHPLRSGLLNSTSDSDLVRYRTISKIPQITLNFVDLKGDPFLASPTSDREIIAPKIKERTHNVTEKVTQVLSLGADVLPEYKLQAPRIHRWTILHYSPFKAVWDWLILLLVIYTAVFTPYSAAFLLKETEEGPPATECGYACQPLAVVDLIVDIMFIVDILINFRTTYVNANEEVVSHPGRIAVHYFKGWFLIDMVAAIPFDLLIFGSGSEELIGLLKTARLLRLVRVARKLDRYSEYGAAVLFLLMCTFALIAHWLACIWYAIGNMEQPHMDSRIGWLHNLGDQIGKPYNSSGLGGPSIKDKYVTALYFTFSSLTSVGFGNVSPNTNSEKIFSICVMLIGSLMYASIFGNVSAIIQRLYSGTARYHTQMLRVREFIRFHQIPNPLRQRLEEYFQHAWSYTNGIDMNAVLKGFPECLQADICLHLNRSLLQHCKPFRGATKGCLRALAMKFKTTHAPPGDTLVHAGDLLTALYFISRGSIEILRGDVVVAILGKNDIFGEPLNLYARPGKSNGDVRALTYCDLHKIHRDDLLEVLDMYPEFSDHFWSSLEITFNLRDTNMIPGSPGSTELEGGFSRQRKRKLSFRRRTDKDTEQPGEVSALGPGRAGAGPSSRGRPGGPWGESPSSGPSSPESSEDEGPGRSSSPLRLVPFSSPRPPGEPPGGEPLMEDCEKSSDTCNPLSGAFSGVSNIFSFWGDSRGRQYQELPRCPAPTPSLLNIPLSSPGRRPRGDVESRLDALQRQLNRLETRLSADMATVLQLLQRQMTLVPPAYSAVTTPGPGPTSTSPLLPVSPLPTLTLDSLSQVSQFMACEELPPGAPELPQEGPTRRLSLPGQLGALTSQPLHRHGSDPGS

SMILES	hERG current change (%, negative = inhibition) at 10uM [%]
O=C1CS/C(=N/N=C/c2ccccc2)N1Cc1ccco1	1.4
O=C(Nc1ccccc1C(F)(F)F)c1cc(S(=O)(=O)N2CCC3(CC2)OCCO3)ccc1F	-17.1
C/C=C/c1ccc(OCCn2nnc3ccccc32)c(OC)c1	-2.9
O=C(c1cccc(C(F)(F)F)c1)C1CCCN(Cc2ccccc2O)C1 (stereo not shown)	-29
CCC(=O)c1ccc(OCC(O)CN2CCN(c3cccc(C(F)(F)F)c3)CC2)cc1 (stereo not shown)	-55.2
O=C(O)c1ccc(S(=O)(=O)c2ccccc2)cc1	11.5
COc1ccc(Nc2nc(N)nc(CSC(=S)N3CCN(c4ccccc4)CC3)n2)cc1	14.1
COc1ccc(N(C(=O)c2snc(C(N)=O)c2N)C(C(=O)NC2CCCC2)c2cc(OC)ccc2OC)c(OC)c1 (stereo not shown)	20.9
O=C1C(=Cc2ccco2)C(=O)c2ccccc21	8.17
COc1ccccc1/C=N/NC(=O)c1ccc(Cn2nc([N+](=O)[O-])cc2C)cc1	-12.7
CC(=O)c1ccccc1OCCCCN1CCCCC1.O=C(O)C(=O)O	-59.5
CCC(C)(C)NC(=O)C(c1ccc(F)cc1)N(Cc1cccc(OC)c1)C(=O)c1cnccn1 (stereo not shown)	9.72
CSCCC(NS(=O)(=O)c1cc(C(=O)O)ccc1Cl)C(=O)O (stereo not shown)	45
CC(=O)Nc1ccc2nc(-c3cccn3C)[nH]c2c1	12.8
C#CC[N+](CC)(CC)CC#Cc1ccccc1.[Br-]	9.22
CCC(=O)c1ccc(OCC(O)CN2CCOCC2)cc1 (stereo not shown)	7.44
COc1ccc(NC(=O)C(=O)NCCN2CCN(C(=O)c3cccs3)CC2)cc1	-45.1
COc1ccc2[nH]cc(C(=O)CN3CCN(C4CCCCC4)CC3)c2c1	-54.8
NS(=O)(=O)c1ccc(N/N=C/c2ccc[nH]2)c([N+](=O)[O-])c1	0.228
c1ccc(CCC2CCCCN2Cc2cn[nH]c2-c2cc3ccccc3o2)nc1 (stereo not shown)	-74.9

SMILES	hERG current change (%, negative = inhibition) at 10uM [%]
Cc1ccc(Cn2c(N3CCN(C)CC3)nc3c2c(=O)[nH]c(=O)n3C)cc1	-14.9
CCOc1ccccc1N(C(=O)c1snc(C(N)=O)c1N)C(C(=O)NC1CCCC1)c1ccco1 (stereo not shown)	-55
COc1ccccc1CN1CCN(C(c2ccccc2)c2ccccc2)CC1.O=C(O)C(=O)O	-55.1
CCOC(=O)CC1(c2ccc(OC)c(OC)c2)C(=O)c2ccccc2C1=O	-1.97
O=C(c1ccco1)N(CCC(c1ccccc1)c1ccco1)Cc1ccccc1 (stereo not shown)	-14.8
COc1cccc(/C=C/C(=O)OCC(=O)NCC2CCCCC2)c1OC	8.32
CCCCC(=O)Nc1cccc(NC(=S)NC(=O)C(C)C)c1	3.44
O=C(NC1CCCN(Cc2ccc(Cl)cc2)C1)c1ccoc1 (stereo not shown)	-50.1
CCC(c1nnc(SCC(=O)Nc2ccc(C(C)=O)cc2)n1C1CCCCC1)N(C)C (stereo not shown)	-9.96
O=C(C1CCCN(c2nnc(-n3cccc3)s2)C1)N1CCN(c2ccccc2)CC1 (stereo not shown)	-47
Cc1ccc(C(=O)N/C(=C/c2ccco2)C(=O)NCCCn2ccnc2)cc1	-64.7
CCN1CCN(c2ncnc3scc(-c4ccc(C)cc4)c23)CC1	-22.5
O=C(OCCOCCN=C1NS(=O)(=O)c2ccccc21)C1CC(=O)N(c2ccccc2)C1 (stereo not shown)	13.1
COC(=O)C1=C(C)OC(N)=C(C#N)C1c1cc(OC)c(OCC(N)=O)cc1Cl (stereo not shown)	-10
Cc1cc(-c2nn3c(C)nnc3s2)ccc1NC(=O)C(C)(C)C	10.7
CN(C)c1ccc(CNC(=O)CCNS(=O)(=O)c2cc(Br)cnc2N)cc1	12
O=C(NCCC1=CCCCC1)c1ccc([N+](=O)[O-])cc1	-14.9
Cc1c(NC(=O)C(c2ccccc2)c2ccccc2)cccc1C(=O)O	16
Cc1ccc(-c2c(C(=O)N/N=C/c3cccs3)nnn2-c2nonc2N)cc1	29.8
CN(C(=O)CSc1nc2cc([N+](=O)[O-])ccc2n1-c1ccc(F)cc1)C1CCS(=O)(=O)C1 (stereo not shown)	2.56

SMILES	hERG current change (%, negative = inhibition) at 10uM [%]
CCN(CC)CCn1c(=N)n(CC(O)COc2cccc(C)c2)c2ccccc21.Cl (stereo not shown)	-65.2
N#CC1=C(N)Oc2n[nH]c(-c3ccccn3)c2C1c1c(F)cccc1Cl (stereo not shown)	-3.23
CCn1cc(C(=O)NCCc2ccccc2)c(=O)c2cc(S(=O)(=O)N(C)C)ccc21	7.05
O=C1CSC(c2ccc(Cl)c(Cl)c2)N1c1nccs1 (stereo not shown)	-1.93
Cc1ccc(S(=O)(=O)NCc2ccc(C(=O)NCCN(Cc3ccccc3)C(C)C)cc2)cc1	-36.4
O=[N+]([O-])c1ccc(SCCc2ccccn2)cc1	-44.3
Cc1c(Cl)c([N+](=O)[O-])nn1CC(=O)NC(C)C1CC2CCC1C2 (stereo not shown)	-12.9
C=CCN(CC=C)C(=O)C1CCN(S(=O)(=O)c2ccc(-n3cnnn3)cc2)CC1	-54.4
C[n+]1ccccc1/C=N/O.[Cl-]	17.3
COc1ccc(/C=C/C(=O)NCC(=O)N/N=C/c2cccs2)cc1	0.0661
CCOC(=O)C1CCN(Cc2cc(C(C)(C)C)c(O)c(C(C)(C)C)c2)CC1	-63.1
Cc1ccc(C)c(-c2cc(C(=O)Nc3cccc(C(=O)O)c3)c3ccccc3n2)c1	20.3
COc1cc2c(cc1OC)C(COc1ccccc1OC)N(C(=O)c1ccco1)CC2 (stereo not shown)	-15.6
Cc1cccc(NC(=O)N(Cc2cc3cc(C)ccc3[nH]c2=O)CC2COCCO2)c1 (stereo not shown)	6.43
Cc1ccc(-c2nnc(SCC(=O)N/N=C/c3ccc(C)s3)n2-c2ccc(C)cc2)cc1	-17.4
CCCCN(C)CCNC(=O)C1CCN(S(=O)(=O)c2cccc3nsnc23)CC1	-15.3
CCN(Cc1ccncc1)C(=O)c1cccs1	2
OCCC1CN(Cc2cccc3nccnc23)CCN1C1CCCC1 (stereo not shown)	-4.4

— article PMC4336329 (PLoS ONE, 2015)
